The values below come from PubChem BioAssay.

The nature of assay [1]: small molecules captured by biotinylated probe aFSTL3 – biochemical, small-molecule microarray, fluorescence 635/667, stem cell growth factor project, primary screen (AID 1064).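 Also: measures binding of the biotinylated anti-FSTL3 antibody to printed compounds.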 The conditions noted are these: higher = more signal.
Assay [2] in a line: binders from COS7 lysate, DM2A8 probe, primary screen, torsin A project, cell lysate, small-molecule microarray, fluorescence 635/667 (AID 1065). To be noted: higher = more signal, COS7 lysate expressing mutant human TOR1A.
A short description of assay [3]: small molecules captured by biotinylated probe aFGF2 – biochemical, small-molecule microarray, fluorescence 635/667, stem cell growth factor project, primary screen (AID 1067).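 Also: measures binding of biotinylated aFGF2 protein to printed compounds on slides; z-score merges feature fluorescence and signal-to-noise across triplicate slides.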 The conditions noted are these: higher = more signal.
The nature of assay [4]: small molecules captured by biotinylated probe aFGF10 – biochemical, small-molecule microarray, fluorescence 635/667, stem cell growth factor project, primary screen (AID 1071).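 Also: score merges 667 nm spot intensity and signal to noise from triplicate slides.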 The conditions noted are these: higher = more signal.
In assay [5] the target is Neurogenic locus notch homolog protein 2 (Homo sapiens) (UniProt Q04721). Description: small molecules binding Notch2 protein – biochemical, small-molecule microarray, 635 nm fluorescence, stem cell growth factors, primary screen (AID 1073). To be noted: higher = more signal.
Assay [6] addresses Pro-neuregulin-1, membrane-bound isoform (Homo sapiens) (UniProt Q02297). The assay is described as follows: small molecules binding neuregulin-1 protein – biochemical, small-molecule microarray, fluorescence 635/667, psychiatric disease protein project, primary screen (AID 1075).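 Also: score combines 667 nm spot fluorescence with signal to noise.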 To be noted: NRG1 binding, 635 nm fluorescence, higher = more signal.
The subject of assay [7] is Neuregulin-1 EGF-like domain. The assay is described as follows: small molecules binding NRG1 EGF domain – biochemical, small-molecule microarray, 635 nm fluorescence, primary screen (AID 1081).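 Also: binding of the protein to compounds printed on small-molecule microarray slides.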 To be noted: higher = more signal.
A short description of assay [8]: FRG1 expression reporter modulators in myotubes – cell-based, C2C12 myotubes, firefly/Renilla luciferase, luminescence, FRG1 inhibition for FSHD, primary screen (AID 1084). The conditions noted are these: FRG1 promoter luciferase, higher = more signal, called active from +8 up or from −8 down.
Assay [9] is described as follows: small molecules captured by biotinylated probe aFST – biochemical, small-molecule microarray, fluorescence 635/667, stem cell growth factor project, primary screen (AID 1086).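 Also: score merges 667 nm fluorescence with signal-to-noise of each printed compound spot.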 The conditions noted are these: higher = more signal.
A short description of assay [10]: binders of probe aHhip on microarray, primary screen, stem cell growth factor project, biochemical, small-molecule microarray, fluorescence 635/667 (AID 1087).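 Also: score merges spot fluorescence at 667nm with spot signal to noise ratio.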 To be noted: higher = more signal.

Activity calls are given as the source filed them.

Chain of Neurogenic locus notch homolog protein 2 (Homo sapiens) (Q04721 whole entry, looked up, canonical isoform): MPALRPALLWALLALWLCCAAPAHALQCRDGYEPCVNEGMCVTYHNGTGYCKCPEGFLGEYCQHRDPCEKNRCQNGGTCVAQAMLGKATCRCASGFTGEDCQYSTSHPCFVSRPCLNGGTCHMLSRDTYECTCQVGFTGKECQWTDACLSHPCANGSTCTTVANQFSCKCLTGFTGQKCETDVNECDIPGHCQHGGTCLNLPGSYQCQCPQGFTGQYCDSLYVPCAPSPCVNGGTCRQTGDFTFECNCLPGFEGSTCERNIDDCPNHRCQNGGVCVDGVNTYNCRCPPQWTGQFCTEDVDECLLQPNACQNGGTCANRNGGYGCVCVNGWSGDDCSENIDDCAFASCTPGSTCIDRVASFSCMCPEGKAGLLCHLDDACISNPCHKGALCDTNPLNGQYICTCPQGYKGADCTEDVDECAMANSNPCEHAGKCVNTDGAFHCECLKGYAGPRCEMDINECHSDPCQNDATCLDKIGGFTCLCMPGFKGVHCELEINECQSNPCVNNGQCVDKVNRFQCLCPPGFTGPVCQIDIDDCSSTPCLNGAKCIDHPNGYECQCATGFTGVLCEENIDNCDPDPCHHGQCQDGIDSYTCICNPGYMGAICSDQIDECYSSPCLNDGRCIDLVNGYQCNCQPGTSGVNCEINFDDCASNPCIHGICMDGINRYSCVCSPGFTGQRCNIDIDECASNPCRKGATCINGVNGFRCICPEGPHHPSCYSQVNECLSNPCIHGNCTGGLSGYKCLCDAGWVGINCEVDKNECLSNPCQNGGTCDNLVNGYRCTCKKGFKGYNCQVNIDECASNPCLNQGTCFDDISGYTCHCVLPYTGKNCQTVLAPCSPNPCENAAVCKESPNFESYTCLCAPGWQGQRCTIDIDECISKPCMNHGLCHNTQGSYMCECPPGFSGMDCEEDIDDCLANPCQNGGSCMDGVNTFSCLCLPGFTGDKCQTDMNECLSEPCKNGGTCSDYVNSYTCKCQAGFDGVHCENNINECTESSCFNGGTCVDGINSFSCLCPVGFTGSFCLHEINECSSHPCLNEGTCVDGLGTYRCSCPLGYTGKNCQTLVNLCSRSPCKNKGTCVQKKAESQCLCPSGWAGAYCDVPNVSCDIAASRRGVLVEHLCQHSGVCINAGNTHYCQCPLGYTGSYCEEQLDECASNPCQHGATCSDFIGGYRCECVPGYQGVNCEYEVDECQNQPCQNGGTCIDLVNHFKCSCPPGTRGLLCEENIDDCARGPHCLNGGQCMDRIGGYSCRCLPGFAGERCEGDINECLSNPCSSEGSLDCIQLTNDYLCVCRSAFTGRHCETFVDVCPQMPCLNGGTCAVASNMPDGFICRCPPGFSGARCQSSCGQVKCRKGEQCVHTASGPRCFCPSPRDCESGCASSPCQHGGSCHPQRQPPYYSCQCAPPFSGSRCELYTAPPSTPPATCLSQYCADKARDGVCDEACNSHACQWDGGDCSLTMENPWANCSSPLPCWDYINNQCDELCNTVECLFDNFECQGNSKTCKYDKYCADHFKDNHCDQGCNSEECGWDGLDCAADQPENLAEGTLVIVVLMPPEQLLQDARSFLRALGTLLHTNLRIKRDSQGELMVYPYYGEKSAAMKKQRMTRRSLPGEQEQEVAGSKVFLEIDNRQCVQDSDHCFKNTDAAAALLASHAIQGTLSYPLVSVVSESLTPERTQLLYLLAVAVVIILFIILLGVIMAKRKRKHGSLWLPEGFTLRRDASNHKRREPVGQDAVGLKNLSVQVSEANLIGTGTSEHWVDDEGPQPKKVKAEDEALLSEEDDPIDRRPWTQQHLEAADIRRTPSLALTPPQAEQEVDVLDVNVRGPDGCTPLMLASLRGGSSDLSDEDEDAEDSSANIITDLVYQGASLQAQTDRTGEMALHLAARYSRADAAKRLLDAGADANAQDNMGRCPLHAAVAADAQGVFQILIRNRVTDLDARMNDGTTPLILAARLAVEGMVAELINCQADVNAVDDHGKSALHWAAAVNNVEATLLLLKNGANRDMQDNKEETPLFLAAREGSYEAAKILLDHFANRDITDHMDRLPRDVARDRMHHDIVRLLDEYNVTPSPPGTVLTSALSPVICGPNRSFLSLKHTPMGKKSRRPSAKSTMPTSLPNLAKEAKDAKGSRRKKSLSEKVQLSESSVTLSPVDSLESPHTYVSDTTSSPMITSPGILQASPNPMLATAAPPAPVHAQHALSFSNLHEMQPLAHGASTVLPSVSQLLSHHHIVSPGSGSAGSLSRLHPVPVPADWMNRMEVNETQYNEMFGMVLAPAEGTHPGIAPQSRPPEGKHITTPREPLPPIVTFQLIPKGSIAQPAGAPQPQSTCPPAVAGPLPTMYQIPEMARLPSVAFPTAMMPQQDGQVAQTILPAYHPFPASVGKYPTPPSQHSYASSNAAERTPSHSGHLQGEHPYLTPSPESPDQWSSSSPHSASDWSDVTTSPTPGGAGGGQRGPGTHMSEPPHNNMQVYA
Chain of Pro-neuregulin-1, membrane-bound isoform (Homo sapiens) (Q02297 whole entry, looked up, the tested form may be a part, canonical isoform): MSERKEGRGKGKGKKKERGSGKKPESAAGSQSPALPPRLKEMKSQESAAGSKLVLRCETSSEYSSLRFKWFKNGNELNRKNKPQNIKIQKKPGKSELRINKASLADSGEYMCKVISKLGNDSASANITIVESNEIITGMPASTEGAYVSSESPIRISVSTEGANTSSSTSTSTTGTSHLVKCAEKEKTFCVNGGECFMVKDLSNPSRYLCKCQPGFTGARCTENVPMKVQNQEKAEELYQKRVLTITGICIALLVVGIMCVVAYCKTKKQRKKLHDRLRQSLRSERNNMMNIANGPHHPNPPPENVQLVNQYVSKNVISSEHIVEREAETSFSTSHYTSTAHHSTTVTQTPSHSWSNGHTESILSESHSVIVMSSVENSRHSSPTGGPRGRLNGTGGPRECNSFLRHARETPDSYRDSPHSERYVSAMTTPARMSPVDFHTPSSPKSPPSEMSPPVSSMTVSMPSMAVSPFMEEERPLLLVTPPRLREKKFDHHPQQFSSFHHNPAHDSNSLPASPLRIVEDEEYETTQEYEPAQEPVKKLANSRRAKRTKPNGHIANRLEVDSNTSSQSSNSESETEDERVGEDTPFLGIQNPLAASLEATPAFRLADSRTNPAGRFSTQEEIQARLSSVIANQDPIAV

As for `CCOC(=O)C[C@H]1[C@H](OC(=O)c2ccccc2-c2ccccc2)[C@@H](NC(=O)c2ccc3ccccc3n2)c2cc(OCCCO)ccc2N1C(=O)Cc1ccc(OC)cc1`, the composite z-score in [1] is 0.139; in [2], 0.394; in assay [3] it was -0.0715; in assay [4] it was 0.158; in assay [5], 0.383; in assay [6], 0.336. The composite z-score in [7] is 0.028; in assay [9], 0.311; in assay [10] it was -0.142. In addition, in [8], the z-score was 0.63 (inactive).
As to `[N-]=[N+]=Nc1ccccc1[C@H]1OC(c2ccc(OCCCO)cc2)=N[C@@]1(Cc1ccccc1)C(=O)NCCN1CCOCC1`, the composite z-score in [1] is 0.701; in [2] it was 0.584; in [3], 0.178; in assay [4] it was 1.19; in [5], 1.65; in assay [6] it was 1.96. Also, the composite z-score is 1.39 in [7], 1.66 in [9] and -0.106 in assay [10]. Further, in assay [8], the z-score was 0.0219 (inactive).
For `CC1CC/C=C\[C@H]2OC34C=CCN(c5ccc6ccccc6c5)C(=O)[C@H]3N(CCCO)C(=O)[C@@H]4C2C(=O)O1` (stereo not given in full), the composite z-score is 0.932 in [1]; -0.541 in assay [2]; -0.188 in assay [3]; -1.25 in assay [4]; -0.746 in assay [5]; 1.19 in assay [6]. For the same molecule, the values for the composite z-score in [7], in assay [9] and in assay [10] were -0.459, -0.757 and -0.19, respectively. For the same molecule, the z-score in assay [8] is 2.62 (inactive).
`COCCOC(=O)N1C(=O)[C@@]2(c3cc(C#CCCO)ccc31)[C@H](c1ccc(OCCO)cc1)N1[C@H](c3ccccc3)[C@H](c3ccccc3)OC(=O)[C@H]1[C@@H]2C(=O)Nc1nc2ccccc2s1`: the composite z-score in assay [1] was 0.878; in assay [2], 0.68; in assay [3], 0.0943; in assay [4], 0.575; in [5], 0.586; in assay [6], 0.222. Moreover, the figures for the composite z-score in [7], in [9] and in [10] were 1.1, 1.24 and 0.547, respectively. The z-score in assay [8] was 2.92 (inactive).
In the case of `[N-]=[N+]=NCc1ccccc1[C@H]1OC(c2ccc(OCCCO)cc2)=N[C@@]1(Cc1ccccc1N=[N+]=[N-])C(=O)NCC(O)CO` (stereo not given in full), the composite z-score was -0.0235 in [1]; 0.651 in assay [2]; 0.0342 in [3]; 0.867 in assay [4]; 1.24 in assay [5]; 1.68 in assay [6]. The composite z-score in assay [7] was 1.13; in assay [9], 1.43; in assay [10] it was -0.31. Besides, in assay [8], the z-score is 1.5 (inactive).
In the case of `C=CCNC(=O)[C@@H]1[C@H]2C(=O)O[C@H](c3ccccc3)[C@H](c3ccccc3)N2[C@H](c2ccccc2OCCO)[C@@]12C(=O)Nc1ccc(C#CCC(C(=O)OC)C(=O)OC)cc12`, the composite z-score in [1] was -0.44; in [2], 0.491; in assay [3] it was -0.116; in assay [4] it was 0.422; in assay [5], 0.894; in assay [6], 1.39. For the same molecule, the composite z-score was 1.28 in assay [7], -0.437 in [9] and -0.347 in [10]. Also, the z-score in assay [8] was 1.1 (inactive).
Take `CCCCNC(=O)c1ccc(C#CC(C)(C)C)c(OC(C)=O)c1`: the composite z-score was -0.769 in assay [1]; 0.212 in [2]; -0.132 in assay [3]; 0.572 in assay [4]; 1.04 in assay [5]; 0.158 in assay [6]. For the same molecule, the figures for the composite z-score in [7], in assay [9] and in assay [10] were 0.865, 0.031 and -0.0994, respectively. Moreover, in [8], the z-score is 4.66 (inactive).
`[N-]=[N+]=Nc1ccccc1[C@@H]1OC(c2ccc(OCCCO)cc2)=N[C@]1(Cc1ccccc1)C(=O)N1CCCCC1`: the composite z-score in assay [1] worked out at 0.0153; in [2] it was 1; in assay [3], 0.122; in assay [4], 0.9; in [5], 1.39; in assay [6], 1.37. The composite z-score is 1.28 in assay [7], 1.46 in assay [9] and 0.249 in [10]. Further, the z-score in [8] is -2.33 (inactive).
For the molecule `O=C1O[C@H](c2ccccc2)[C@H](c2ccccc2)N2[C@H]1[C@@H](C(=O)O)[C@]1(C(=O)Nc3ccc(C#CCCO)cc31)[C@H]2c1ccccc1OCCO`, the composite z-score in assay [1] was -0.324; in [2], 0.627; in assay [3] it was -0.0962; in [4], 0.21; in assay [5], -0.0765; in [6], 0.944. For the same molecule, the composite z-score in [7] is 1.23; in assay [9], -0.0238; in assay [10], -0.0994. The z-score in assay [8] was 0.37 (inactive).
On to `Cc1ccc(S[C@]2(C(=O)NCC(F)(F)F)CC(=O)N(Cc3cc(C(F)(F)F)cc(C(F)(F)F)c3)[C@@H]2c2ccc(CO)cc2I)cc1`, for which the composite z-score in [1] is 0.225; in assay [2] it was 1.52; in [3], -0.128; in assay [4], -0.41; in assay [5], -1.14; in [6] it was 0.848. Also, the composite z-score was 0.434 in [7], -0.666 in assay [9] and -0.409 in [10]. In addition, the z-score in [8] is -0.326 (inactive).
With `O=C1[C@H]2C=C(I)[C@H](C[C@@H]2OCCOCCO)[C@@]12CO2`, the composite z-score in assay [1] was -0.444; in assay [2], 0.97; in assay [3], -0.0877; in [4], 0.454; in assay [5], 0.67; in assay [6], -0.183. Also, the composite z-score in assay [7] was 0.653; in assay [9] it was -0.192; in [10] it was 0.0722. The z-score in [8] was 0.843 (inactive).
For `C=CCNC(=O)[C@@H]1[C@H]2C(=O)O[C@H](c3ccccc3)[C@H](c3ccccc3)N2[C@H](c2ccccc2OCCO)[C@@]12C(=O)N(C(=O)OCCOC)c1ccc(C#CC3(O)CCCCCC3)cc12`, the composite z-score in assay [1] was -0.249; in [2] it was 0.356; in assay [3], -0.0004; in assay [4], 0.427; in assay [5], 1.14; in [6] it was 1.16. The figures for the composite z-score in [7], in [9] and in [10] were 1.14, 0.771 and -0.0994, respectively. Also, the z-score in assay [8] is -0.257 (inactive).
For the molecule `CCCC[C@@H](O)C1=C(COC)C[C@H]2C(=O)N(C)C(=O)[C@H]2[C@H]1CO`, the composite z-score was -0.439 in assay [1]; 0.131 in assay [2]; -0.176 in assay [3]; 0.466 in [4]; -0.02 in assay [5]; -0.321 in assay [6]. Also, the composite z-score in assay [7] is -0.282; in [9], 0.0794; in assay [10], -0.16. For the same molecule, the z-score in assay [8] was -1.21 (inactive).
Regarding `O=C1C[C@]2(c3ccc([N+](=O)[O-])cc3)C(=O)N(C3CC3)c3cc(CO)ccc3[C@H]2N1CC12CC3CC(CC(C3)C1)C2`, the composite z-score in assay [1] was -0.224; in assay [2], -0.622; in [3] it was -0.0825; in assay [4], -0.0253; in [5] it was -0.562; in assay [6], -0.0609. Besides, the composite z-score in assay [7] was -0.5; in assay [9], 0.0196; in assay [10], -0.258. Also, the z-score in assay [8] is -0.0608 (inactive).
With `Cc1ccc(S[C@]2(C(=O)NCc3ccccc3)CC(=O)N(C3CCCCC3)[C@@H]2c2ccc(CO)cc2I)cc1`, the composite z-score in [1] was 1.27; in assay [2], -0.0582; in assay [3], 0.11; in assay [4] it was 0.339; in assay [5], 0.553; in assay [6], 1.17. Further, the composite z-score in assay [7] is 1.19; in assay [9] it was 0.455; in assay [10] it was -0.132. Further, the z-score in [8] is -2.84 (inactive).
